# The panel holds about 79,000 compounds, 15% with a hit somewhere; the sample as a whole holds those more often. Values without a mark were called inactive. Activity calls are given as the source filed them. Rule as the data show it: active = growth inhibition above about 70%; inactive = the rest.
# Assays:
# [1] = NCI Yeast Anticancer Drug Screen. Data for the rad52 strain (AID 147);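 also: 0% = growth of vehicle-treated control cultures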; conditions: S. cerevisiae rad52 mutant growth inhibition, hits give high values
# Outline: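 Compounds are applied to a genetically defined yeast strain lacking normal DNA damage repair, and inhibition of growth is expressed relative to cultures given vehicle only.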
# [2] = NCI Yeast Anticancer Drug Screen. Data for the wt1 strain (AID 149);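 also: 0% = growth of vehicle-treated wt1 cultures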; conditions: S. cerevisiae wt1 strain (SPY 50644) growth inhibition, hits give high values
# Outline: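 wt1 strain grown with compound or vehicle; inhibition taken from the growth difference.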
# [3] = NCI Yeast Anticancer Drug Screen. Data for the rad50EPP+ strain (AID 151);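 also: 0% = growth of vehicle-treated control cultures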; conditions: S. cerevisiae rad50 mutant strain, hits give high values
# Outline: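 Compounds were applied to the rad50EPP+ yeast strain, which bears a defined DNA repair alteration, and growth inhibition was determined relative to vehicle-treated cultures.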
# [4] = NCI Yeast Anticancer Drug Screen. Data for the mgt1 strain (AID 153); conditions: S. cerevisiae mgt1 mutant growth inhibition, hits give high values
# Outline: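 Strain: mgt1 yeast, one of a set carrying defined DNA damage repair or cell cycle control alterations. Compound-treated growth compared with vehicle.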
# [5] = NCI Yeast Anticancer Drug Screen. Data for the rad50 strain (AID 155);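 also: 0% = growth of vehicle-only cultures of the same strain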; conditions: S. cerevisiae rad50 strain growth inhibition, hits give high values
# Outline: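 DNA repair mutant yeast, compound exposure, growth read-out; inhibition is taken relative to vehicle.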
# [6] = NCI Yeast Anticancer Drug Screen. Data for the mec2-1 strain (AID 157); conditions: S. cerevisiae mec2-1 strain, hits give high values
# Outline: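 Strain: mec2-1 (DNA repair/cell cycle alteration). Compound exposure, then growth measured; inhibition expressed relative to vehicle.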
# [7] = NCI Yeast Anticancer Drug Screen. Data for the rad14 strain (AID 159);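 also: 0% = growth of vehicle-treated control cultures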; conditions: S. cerevisiae rad14 strain growth inhibition, hits give high values
# Outline: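 DNA repair-defective yeast, compound-exposed; % growth inhibition derived by comparison with vehicle-treated controls.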
# [8] = NCI Yeast Anticancer Drug Screen. Data for the sgs1 mgt1 strain (AID 161);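 also: 0% = growth of cultures given vehicle only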; conditions: S. cerevisiae sgs1 mgt1 strain, hits give high values
# Outline: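 Read-out: growth inhibition vs vehicle controls. Cells: mutant yeast strain deficient in DNA damage repair.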
# [9] = NCI Yeast Anticancer Drug Screen. Data for the CLN2oe strain (AID 163);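 also: 0% = growth of vehicle-only control cultures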; conditions: S. cerevisiae CLN2oe strain, hits give high values
# Outline: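 Growth of a genetically modified yeast strain is measured after compound exposure and compared with cultures given vehicle alone.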
# [10] = NCI Yeast Anticancer Drug Screen. Data for the cln2 rad14 strain (AID 165);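 also: 0% = growth equal to vehicle treated cultures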; conditions: S. cerevisiae cln2 rad14 strain, hits give high values
# Outline: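 Compounds are applied to the cln2 rad14 yeast strain, and growth is then compared with that of vehicle-treated cultures to give inhibition.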
# [11] = NCI Yeast Anticancer Drug Screen. Data for the bub3 strain (AID 167); conditions: S. cerevisiae bub3 mutant strain, hits give high values
# Outline: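 In this screen, a yeast mutant lacking normal mitotic checkpoint function is challenged with compound. Relative growth versus vehicle gives the inhibition value.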
# [12] = NCI Yeast Anticancer Drug Screen. Data for the wt2 strain (AID 169);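 also: 0% = growth of vehicle-treated yeast cultures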; conditions: S. cerevisiae wt2 strain growth inhibition, hits give high values
# Outline: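 This strain belongs to a panel of yeast strains with defined genetic alterations in DNA damage repair or cell cycle control. Compounds are applied, and growth inhibition is measured against vehicle-treated cultures.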
# [13] = NCI Yeast Anticancer Drug Screen. Data for the mlh1 strain (AID 171);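 also: 0% = growth of vehicle-treated control cultures of the same strain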; conditions: S. cerevisiae mlh1 strain growth inhibition, hits give high values
# Outline: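 Growth of the mutant yeast strain after compound exposure, expressed as inhibition relative to vehicle-only controls.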
# [14] = NCI Yeast Anticancer Drug Screen. Data for the sgs1 strain (AID 173);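 also: 0% = growth of vehicle-only control cultures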; conditions: S. cerevisiae sgs1 mutant, hits give high values
# Outline: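 Growth of a yeast strain bearing a defined genetic alteration is measured after compound treatment. Inhibition is expressed relative to vehicle-only controls.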
# [15] = NCI Yeast Anticancer Drug Screen. Data for the mlh1 rad18 strain (AID 175); conditions: S. cerevisiae mlh1 rad18 strain growth inhibition, hits give high values
# Outline: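 Read-out is yeast growth inhibition, calculated against vehicle-only controls. The compound was applied to a strain engineered with DNA damage repair alterations.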
# [16] = NCI Yeast Anticancer Drug Screen. Data for the rad18 strain (AID 177); conditions: S. cerevisiae rad18 mutant growth inhibition, hits give high values
# Outline: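 Growth of the mutant yeast strain after compound exposure, normalised to vehicle-only cultures.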
# [17] = at 5.0 µM (retest, dose inferred, filed as 0.5)
# [18] = at 50.0 µM (retest, dose inferred, filed as 5.0)
smiles,measurement,setting,value
Nc1ccccc1C(=O)OCCc1ccccc1,growth inhibition,[1]; at 1.2 µM,-9%
same,growth inhibition,[1]; at 3.7 µM,-4%
same,growth inhibition,[1]; at 11.0 µM,-21%
same,growth inhibition,[1]; at 33.0 µM,-3%
same,growth inhibition,[1]; at 100.0 µM,91% (active)
same,growth inhibition,[2]; at 1.2 µM,-25%
same,growth inhibition,[2]; at 3.7 µM,-6%
same,growth inhibition,[2]; at 11.0 µM,-23%
same,growth inhibition,[2]; at 33.0 µM,-26%
same,growth inhibition,[2]; at 100.0 µM,92% (active)
same,growth inhibition,[3]; at 1.2 µM,-23%
same,growth inhibition,[3]; at 3.7 µM,-9%
same,growth inhibition,[3]; at 11.0 µM,13%
same,growth inhibition,[3]; at 33.0 µM,22%
same,growth inhibition,[3]; at 100.0 µM,73% (active)
same,growth inhibition,[4]; at 1.2 µM,-74%
same,growth inhibition,[4]; at 3.7 µM,-63%
same,growth inhibition,[4]; at 11.0 µM,-62%
same,growth inhibition,[4]; at 33.0 µM,-52%
same,growth inhibition,[4]; at 100.0 µM,96% (active)
same,growth inhibition,[5]; at 1.2 µM,-3%
same,growth inhibition,[5]; at 3.7 µM,-7%
same,growth inhibition,[5]; [17],36%
same,growth inhibition,[5]; at 11.0 µM,-31%
same,growth inhibition,[5]; at 33.0 µM,13%
same,growth inhibition,[5]; [18],93% (active)
same,growth inhibition,[5]; at 50.0 µM,82.9% (active)
same,growth inhibition,[5]; at 100.0 µM,97% (active)
same,growth inhibition,[6]; at 1.2 µM,-8%
same,growth inhibition,[6]; at 3.7 µM,-4%
same,growth inhibition,[6]; [17],38%
same,growth inhibition,[6]; at 11.0 µM,-6%
same,growth inhibition,[6]; at 33.0 µM,13%
same,growth inhibition,[6]; [18],99% (active)
same,growth inhibition,[6]; at 50.0 µM,48.1%
same,growth inhibition,[6]; at 100.0 µM,85% (active)
same,growth inhibition,[7]; at 1.2 µM,-19%
same,growth inhibition,[7]; at 3.7 µM,-10%
same,growth inhibition,[7]; at 11.0 µM,-21%
same,growth inhibition,[7]; at 33.0 µM,-12%
same,growth inhibition,[7]; at 100.0 µM,97% (active)
same,growth inhibition,[8]; [17],-17%
same,growth inhibition,[8]; [18],74% (active)
same,growth inhibition,[8]; at 50.0 µM,68%
same,growth inhibition,[9]; at 1.2 µM,19%
same,growth inhibition,[9]; at 3.7 µM,17%
same,growth inhibition,[9]; at 11.0 µM,14%
same,growth inhibition,[9]; at 33.0 µM,-1%
same,growth inhibition,[9]; at 100.0 µM,91% (active)
same,growth inhibition,[10]; [17],62%
same,growth inhibition,[10]; [18],76% (active)
same,growth inhibition,[10]; at 50.0 µM,44.5%
same,growth inhibition,[11]; at 1.2 µM,-10%
same,growth inhibition,[11]; at 3.7 µM,0%
same,growth inhibition,[11]; [17],12%
same,growth inhibition,[11]; at 11.0 µM,-1%
same,growth inhibition,[11]; at 33.0 µM,5%
same,growth inhibition,[11]; [18],78% (active)
same,growth inhibition,[11]; at 50.0 µM,89.5% (active)
same,growth inhibition,[11]; at 100.0 µM,76% (active)
same,growth inhibition,[12]; at 1.2 µM,-16%
same,growth inhibition,[12]; at 3.7 µM,-15%
same,growth inhibition,[12]; at 11.0 µM,3%
same,growth inhibition,[12]; at 33.0 µM,-12%
same,growth inhibition,[12]; at 100.0 µM,94% (active)
same,growth inhibition,[13]; at 1.2 µM,-15%
same,growth inhibition,[13]; at 3.7 µM,-17%
same,growth inhibition,[13]; at 11.0 µM,-18%
same,growth inhibition,[13]; at 33.0 µM,-7%
same,growth inhibition,[13]; at 100.0 µM,97% (active)
same,growth inhibition,[14]; at 1.2 µM,-38%
same,growth inhibition,[14]; at 3.7 µM,-32%
same,growth inhibition,[14]; at 11.0 µM,-32%
same,growth inhibition,[14]; at 33.0 µM,-28%
same,growth inhibition,[14]; at 100.0 µM,94% (active)
same,growth inhibition,[15]; [17],34%
same,growth inhibition,[15]; [18],87% (active)
same,growth inhibition,[15]; at 50.0 µM,85.7% (active)
same,growth inhibition,[16]; at 1.2 µM,-58%
same,growth inhibition,[16]; at 3.7 µM,-22%
same,growth inhibition,[16]; at 11.0 µM,-29%
same,growth inhibition,[16]; at 33.0 µM,-24%
same,growth inhibition,[16]; at 100.0 µM,87% (active)
CC(=O)O/C(=C1\C[C@H]2[C@@H]3CC=C4C[C@@H](OC(C)=O)CC[C@]4(C)[C@H]3CC[C@]2(C)C1=O)C(F)(F)F,growth inhibition,[1]; at 1.2 µM,-2%
same,growth inhibition,[1]; at 3.7 µM,-1%
same,growth inhibition,[1]; at 11.0 µM,-5%
same,growth inhibition,[1]; at 33.0 µM,-3%
same,growth inhibition,[1]; at 100.0 µM,0%
same,growth inhibition,[2]; at 1.2 µM,-1%
same,growth inhibition,[2]; at 3.7 µM,1%
same,growth inhibition,[2]; at 11.0 µM,2%
same,growth inhibition,[2]; at 33.0 µM,0%
same,growth inhibition,[2]; at 100.0 µM,4%
same,growth inhibition,[3]; at 1.2 µM,1%
same,growth inhibition,[3]; at 3.7 µM,6%
same,growth inhibition,[3]; at 11.0 µM,5%
same,growth inhibition,[3]; at 33.0 µM,3%
same,growth inhibition,[3]; at 100.0 µM,1%
same,growth inhibition,[4]; at 1.2 µM,1%
same,growth inhibition,[4]; at 3.7 µM,0%
same,growth inhibition,[4]; at 11.0 µM,1%
same,growth inhibition,[4]; at 33.0 µM,1%
same,growth inhibition,[4]; at 100.0 µM,3%
same,growth inhibition,[5]; at 1.2 µM,3%
same,growth inhibition,[5]; at 3.7 µM,-1%
same,growth inhibition,[5]; [17],18%
same,growth inhibition,[5]; at 11.0 µM,7%
same,growth inhibition,[5]; at 33.0 µM,2%
same,growth inhibition,[5]; [18],18%
same,growth inhibition,[5]; at 50.0 µM,76.1% (active)
same,growth inhibition,[5]; at 100.0 µM,0%
same,growth inhibition,[6]; at 1.2 µM,2%
same,growth inhibition,[6]; at 3.7 µM,4%
same,growth inhibition,[6]; [17],19%
same,growth inhibition,[6]; at 11.0 µM,4%
same,growth inhibition,[6]; at 33.0 µM,5%
same,growth inhibition,[6]; [18],3%
same,growth inhibition,[6]; at 50.0 µM,80.5% (active)
same,growth inhibition,[6]; at 100.0 µM,14%
same,growth inhibition,[7]; at 1.2 µM,1%
same,growth inhibition,[7]; at 3.7 µM,-4%
same,growth inhibition,[7]; at 11.0 µM,0%
same,growth inhibition,[7]; at 33.0 µM,-7%
same,growth inhibition,[7]; at 100.0 µM,22%
same,growth inhibition,[8]; [17],2%
same,growth inhibition,[8]; [18],18%
same,growth inhibition,[8]; at 50.0 µM,77.8% (active)
same,growth inhibition,[9]; at 1.2 µM,-140%
same,growth inhibition,[9]; at 3.7 µM,4%
same,growth inhibition,[9]; at 11.0 µM,2%
same,growth inhibition,[9]; at 33.0 µM,1%
same,growth inhibition,[9]; at 100.0 µM,6%
same,growth inhibition,[10]; [17],37%
same,growth inhibition,[10]; [18],-1%
same,growth inhibition,[10]; at 50.0 µM,94% (active)
same,growth inhibition,[11]; at 1.2 µM,-1%
same,growth inhibition,[11]; at 3.7 µM,1%
same,growth inhibition,[11]; [17],-10%
same,growth inhibition,[11]; at 11.0 µM,10%
same,growth inhibition,[11]; at 33.0 µM,3%
same,growth inhibition,[11]; [18],13%
same,growth inhibition,[11]; at 50.0 µM,61.7%
same,growth inhibition,[11]; at 100.0 µM,6%
same,growth inhibition,[12]; at 1.2 µM,-1%
same,growth inhibition,[12]; at 3.7 µM,0%
same,growth inhibition,[12]; at 11.0 µM,-2%
same,growth inhibition,[12]; at 33.0 µM,-1%
same,growth inhibition,[12]; at 100.0 µM,2%
same,growth inhibition,[13]; at 1.2 µM,4%
same,growth inhibition,[13]; at 3.7 µM,4%
same,growth inhibition,[13]; at 11.0 µM,3%
same,growth inhibition,[13]; at 33.0 µM,-20%
same,growth inhibition,[13]; at 100.0 µM,11%
same,growth inhibition,[14]; at 1.2 µM,2%
same,growth inhibition,[14]; at 3.7 µM,3%
same,growth inhibition,[14]; at 11.0 µM,4%
same,growth inhibition,[14]; at 33.0 µM,3%
same,growth inhibition,[14]; at 100.0 µM,2%
same,growth inhibition,[15]; [17],9%
same,growth inhibition,[15]; [18],9%
same,growth inhibition,[15]; at 50.0 µM,63.5%
same,growth inhibition,[16]; at 1.2 µM,-4%
same,growth inhibition,[16]; at 3.7 µM,-3%
same,growth inhibition,[16]; at 11.0 µM,3%
same,growth inhibition,[16]; at 33.0 µM,-3%
same,growth inhibition,[16]; at 100.0 µM,-6%

# Reference: PubChem BioAssay (NCI)
